The values below come from PubChem BioAssay (NCATS).

In assay [1] the target is D(1A) dopamine receptor (Homo sapiens) (UniProt P21728). Briefly: HTS Assay for Allosteric Agonists of the Human D1 Dopamine Receptor: Primary Screen for Agonists (AID 488981). Also: 0% is about no effect. Summed up:
(§1)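 Tetracycline-induced HEK293 T-REx cells force-coupled to calcium signalling were incubated overnight at 30 C and dye-loaded at room temperature. Calcium flux over 180 s after compound addition flagged agonists; a further 180 s read after EC20 dopamine flagged potentiators.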

Assay [2] shares this target. Briefly: HTS Assay for Allosteric Agonists of the Human D1 Dopamine Receptor: Primary Screen for Potentiators (AID 488982). Also: 0% is about no effect. The procedure, abridged: as §1
For assay [3] the target is unchanged. Briefly: HTS Assay for Allosteric Agonists of the Human D1 Dopamine Receptor: Primary Screen for Antagonists (AID 488983).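 Also: calcium flux response to an EC80 dopamine challenge measured with no-wash dye; nearly all actives have a fitted effect of over 65% in size.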 Also: potency is read from the fitted curve at half-maximal effect. Summed up:
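Calcium-flux read-out in inducible HEK293 T-REx cells expressing D1, dye-loaded 30–90 min at room temperature. Kinetic reads: 180 s after compound (agonist phase), then 180 s after an EC80 dopamine challenge.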

The target of assay [4] is Tyrosyl-DNA phosphodiesterase 1 (Homo sapiens) (UniProt Q9NUW8). Briefly: Confirmation Assay for Inhibitors of Tyrosyl-DNA Phosphodiesterase (TDP1) (AID 489007). Also: potency is read from the fitted curve at half-maximal effect; nearly all actives have a fitted effect of over 40% in size. The note with it: recombinant human TDP1 enzymatic activity, dose-response. Summed up: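 AlphaScreen assay of tyrosine-FITC cleavage from a biotinylated DNA substrate (15 nM) by E. coli-expressed human Tdp1 (1 nM). Sequence: compound preincubation 15 min, reaction 5 min, bead detection 10 min, all at room temperature. No-enzyme wells give maximum signal.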
Chain of Tyrosyl-DNA phosphodiesterase 1 (Homo sapiens) (Q9NUW8 whole entry, looked up): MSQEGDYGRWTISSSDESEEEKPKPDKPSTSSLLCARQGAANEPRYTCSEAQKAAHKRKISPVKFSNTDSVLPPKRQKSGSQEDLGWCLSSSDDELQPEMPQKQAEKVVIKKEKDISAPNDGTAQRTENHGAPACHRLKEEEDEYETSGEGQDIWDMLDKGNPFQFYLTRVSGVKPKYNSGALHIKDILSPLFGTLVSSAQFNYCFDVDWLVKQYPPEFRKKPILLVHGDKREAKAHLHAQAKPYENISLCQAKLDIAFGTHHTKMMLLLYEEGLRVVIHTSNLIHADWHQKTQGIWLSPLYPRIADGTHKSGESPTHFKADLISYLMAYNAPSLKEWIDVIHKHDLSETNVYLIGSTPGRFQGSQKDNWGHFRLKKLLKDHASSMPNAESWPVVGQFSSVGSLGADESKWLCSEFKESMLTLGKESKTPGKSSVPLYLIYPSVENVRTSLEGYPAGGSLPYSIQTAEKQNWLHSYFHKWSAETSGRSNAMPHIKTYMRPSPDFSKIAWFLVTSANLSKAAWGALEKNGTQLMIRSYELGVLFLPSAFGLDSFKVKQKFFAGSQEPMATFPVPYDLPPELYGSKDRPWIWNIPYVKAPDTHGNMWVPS

The nature of assay [5]: Validation screen for small molecules that induce genotoxicity in human embryonic kidney (HEK293T) cells expressing luciferase-tagged ELG1 (AID 493106). Also: 0% is about no effect. The procedure, abridged:
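ELG1-luciferase reporter readout (ONE-Glo, 30 min, room temperature) after 16 hr compound treatment at 37 °C of HEK293T cells at 2,000 per well. Rising luminescence flags genotoxic stress.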

Assay [6] has as its target ATPase family AAA domain-containing protein 5 (Homo sapiens) (UniProt Q96QE3). As to the kind of experiment: Validation screen for small molecules that inhibit ELG1-dependent DNA repair in human embryonic kidney (HEK293T) cells expressing luciferase-tagged ELG1 (AID 493107).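 Also: series mostly up to about 46 µM; % is scaled to controls: 0 for no effect and ±100 for the full control effect; inhibitors lower the ELG1-luciferase luminescence signal; nearly all actives have a fitted effect of over 70% in size.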 Summed up: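 Luciferase read-out, ONE-Glo, 30 min at room temperature, follows 16 h co-exposure at 37 C of compound and the DNA-damaging agent 5-fluorouridine. Cells: HEK293T with ELG1-luciferase fusion, 2,000 per well, DMSO as vehicle.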

Assay [7] addresses Thyrotropin-releasing hormone receptor (Homo sapiens) (UniProt P34981). As to the kind of experiment: qHTS for Small Molecule Agonists and Allosteric Enhancers of Human TRH Receptor: Validation Screen for Agonists (AID 493127;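 active = calcium activation more than 3 SD above the typical response in the agonist read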;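 also: intracellular calcium rise by fluo-8 fluorescence before TRH EC20 addition; 0% is about no effect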). Conditions: TRH receptor agonist cell assay; at 2 µM; stronger effect = higher value. The procedure, abridged:
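Compound-evoked intracellular calcium release in fluo-8-loaded TRHR cells, read kinetically on FDSS (Ex 480/Em 530, 1 s/cycle) after 23 nL pintool transfer. Agonist phase preceded 10 nM TRH EC20 addition.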

The nature of assay [8]: Nrf2 qHTS screen for inhibitors: Validation (AID 493153; active = well fitted inhibition curve with a large enough effect in the main read-out, with a control signal flat, not every such curve was filed as active). Conditions: Potency: luciferase luminescence; viability change: measured here: cytotoxicity max response. The procedure, abridged: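 Concentration-response on A549 ARE_Fluc reporter cells exposed 18-24 h at 37 C, 5% CO2. Cytotoxicity read first by CellTiter-Fluor fluorescence (Ex 405/Em 525), then Nrf2 inhibition by BugLite luminescence after 15 min.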
(In general: In qHTS, concentration-response curves come from the screen itself.)

Assay [9] is described as follows: qHTS for Inhibitors of Cell Surface uPA Generation: Validation Assay (AID 493164).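 Also: RAW 264.7 macrophage cells exposed to compound for 18 h; 0% is about no effect.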 Summed up: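 ATP-Lite luminescence read-out: ATP remains high when uPA activity-dependent LF translocation into the cytoplasm is blocked. RAW 264.7 cells, 18 h compound exposure at 37 C; 7-point titration, 2.45 nM to 38.3 uM final.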
For assay [10], the target named is ATP-dependent 6-phosphofructokinase (Trypanosoma brucei brucei) (UniProt O15648). Briefly: qHTS Assay to Find Inhibitors of T. brucei phosphofructokinase: hit validation (AID 492961).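 Also: luminescence reports ADP formed as PFK phosphorylates fructose-6-phosphate with ATP; series mostly up to about 51 µM; % is scaled to controls: 0 for no effect and ±100 for the full control effect.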 The procedure, abridged: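 Percent activity derived from corrected luminescence, normalized between 0x and 1x enzyme controls, then fitted to concentration-response curves. Conditions: 1.25 nM PFK, 0.1 mM ATP, 0.5 mM F6P, 45 min RT.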
Chain of ATP-dependent 6-phosphofructokinase (Trypanosoma brucei brucei) (O15648 whole entry, looked up): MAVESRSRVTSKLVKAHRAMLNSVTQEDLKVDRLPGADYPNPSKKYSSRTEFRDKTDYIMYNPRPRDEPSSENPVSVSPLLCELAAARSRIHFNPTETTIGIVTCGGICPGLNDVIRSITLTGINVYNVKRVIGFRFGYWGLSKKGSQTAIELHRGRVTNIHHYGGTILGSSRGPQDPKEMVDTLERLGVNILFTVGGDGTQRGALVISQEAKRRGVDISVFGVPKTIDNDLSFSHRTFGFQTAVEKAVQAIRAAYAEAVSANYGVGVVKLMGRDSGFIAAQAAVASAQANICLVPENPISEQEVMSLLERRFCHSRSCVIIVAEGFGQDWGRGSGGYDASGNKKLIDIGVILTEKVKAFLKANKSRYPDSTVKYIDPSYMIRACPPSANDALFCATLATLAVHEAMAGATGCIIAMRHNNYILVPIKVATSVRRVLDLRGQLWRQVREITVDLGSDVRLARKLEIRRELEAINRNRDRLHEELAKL

Molecules are shown by their SMILES. Inconclusive results are not listed. Active and inactive are the calls of the source. Unless noted, calls follow the shape of the dose curve; as a rule, active = well fitted curve in the direction sought with a large enough effect; inconclusive = small, poorly fitted or top-dose-only effect, or another doubt; inactive = no such curve, though single readings can be large; an effect the other way counts as inactive or inconclusive.

Chain of Thyrotropin-releasing hormone receptor (Homo sapiens) (P34981 whole entry, looked up): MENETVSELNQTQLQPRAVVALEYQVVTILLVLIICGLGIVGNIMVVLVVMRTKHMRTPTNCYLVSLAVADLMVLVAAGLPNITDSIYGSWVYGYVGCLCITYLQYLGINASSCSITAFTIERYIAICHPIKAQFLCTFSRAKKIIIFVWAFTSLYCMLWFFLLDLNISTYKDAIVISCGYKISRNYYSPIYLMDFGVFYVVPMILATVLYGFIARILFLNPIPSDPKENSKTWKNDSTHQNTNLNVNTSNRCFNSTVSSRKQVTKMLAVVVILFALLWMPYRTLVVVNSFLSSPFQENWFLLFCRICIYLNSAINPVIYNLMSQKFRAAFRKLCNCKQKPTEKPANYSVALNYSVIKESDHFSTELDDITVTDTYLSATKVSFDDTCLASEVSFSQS
Chain of ATPase family AAA domain-containing protein 5 (Homo sapiens) (Q96QE3 whole entry, looked up, the tested form may be a part): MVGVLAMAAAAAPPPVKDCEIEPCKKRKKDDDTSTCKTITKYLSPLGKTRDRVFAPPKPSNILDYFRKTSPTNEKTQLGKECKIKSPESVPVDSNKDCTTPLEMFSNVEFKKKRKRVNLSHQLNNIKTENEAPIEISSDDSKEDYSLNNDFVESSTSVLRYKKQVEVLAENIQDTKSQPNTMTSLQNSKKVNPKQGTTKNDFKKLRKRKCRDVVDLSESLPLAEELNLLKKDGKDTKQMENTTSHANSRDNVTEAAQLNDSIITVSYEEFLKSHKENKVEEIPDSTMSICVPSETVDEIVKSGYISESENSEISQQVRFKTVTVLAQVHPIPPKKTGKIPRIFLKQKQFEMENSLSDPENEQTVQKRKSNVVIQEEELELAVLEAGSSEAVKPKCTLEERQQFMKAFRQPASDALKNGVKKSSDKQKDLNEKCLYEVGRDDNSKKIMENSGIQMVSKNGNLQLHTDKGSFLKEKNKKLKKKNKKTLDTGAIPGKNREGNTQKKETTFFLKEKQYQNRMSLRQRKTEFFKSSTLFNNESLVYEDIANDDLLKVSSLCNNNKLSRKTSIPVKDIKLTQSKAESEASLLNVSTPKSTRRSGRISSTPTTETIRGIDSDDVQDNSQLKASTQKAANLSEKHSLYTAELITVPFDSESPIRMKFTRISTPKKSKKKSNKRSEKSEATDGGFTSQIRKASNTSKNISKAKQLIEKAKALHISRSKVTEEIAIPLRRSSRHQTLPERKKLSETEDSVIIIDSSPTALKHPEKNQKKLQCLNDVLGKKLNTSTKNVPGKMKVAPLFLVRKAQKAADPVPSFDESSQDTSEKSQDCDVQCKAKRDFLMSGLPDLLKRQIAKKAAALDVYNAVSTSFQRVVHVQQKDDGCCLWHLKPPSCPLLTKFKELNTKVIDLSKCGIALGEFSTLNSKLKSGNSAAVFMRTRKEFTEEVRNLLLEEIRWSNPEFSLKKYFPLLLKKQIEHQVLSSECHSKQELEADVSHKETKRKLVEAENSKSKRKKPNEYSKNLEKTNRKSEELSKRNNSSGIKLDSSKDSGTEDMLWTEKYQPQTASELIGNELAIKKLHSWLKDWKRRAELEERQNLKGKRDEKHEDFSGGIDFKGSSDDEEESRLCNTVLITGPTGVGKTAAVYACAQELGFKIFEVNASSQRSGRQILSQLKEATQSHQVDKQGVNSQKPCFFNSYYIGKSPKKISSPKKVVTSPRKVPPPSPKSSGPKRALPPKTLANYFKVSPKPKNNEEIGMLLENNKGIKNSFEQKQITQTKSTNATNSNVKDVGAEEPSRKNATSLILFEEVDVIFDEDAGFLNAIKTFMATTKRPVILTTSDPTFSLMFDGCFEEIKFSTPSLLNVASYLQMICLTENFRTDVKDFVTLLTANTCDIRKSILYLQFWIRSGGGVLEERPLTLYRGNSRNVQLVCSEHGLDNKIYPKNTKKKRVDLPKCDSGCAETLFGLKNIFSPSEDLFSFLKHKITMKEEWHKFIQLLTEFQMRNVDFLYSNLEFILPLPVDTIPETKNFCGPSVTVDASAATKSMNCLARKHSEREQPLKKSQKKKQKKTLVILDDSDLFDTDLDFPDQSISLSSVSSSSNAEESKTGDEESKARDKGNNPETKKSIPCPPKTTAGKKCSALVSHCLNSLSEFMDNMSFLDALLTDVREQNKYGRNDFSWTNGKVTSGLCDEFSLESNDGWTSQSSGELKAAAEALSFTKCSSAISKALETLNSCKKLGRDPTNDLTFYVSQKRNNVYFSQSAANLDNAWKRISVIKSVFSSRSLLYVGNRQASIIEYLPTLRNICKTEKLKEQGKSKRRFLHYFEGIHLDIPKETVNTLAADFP
Chain of D(1A) dopamine receptor (Homo sapiens) (P21728 whole entry, looked up): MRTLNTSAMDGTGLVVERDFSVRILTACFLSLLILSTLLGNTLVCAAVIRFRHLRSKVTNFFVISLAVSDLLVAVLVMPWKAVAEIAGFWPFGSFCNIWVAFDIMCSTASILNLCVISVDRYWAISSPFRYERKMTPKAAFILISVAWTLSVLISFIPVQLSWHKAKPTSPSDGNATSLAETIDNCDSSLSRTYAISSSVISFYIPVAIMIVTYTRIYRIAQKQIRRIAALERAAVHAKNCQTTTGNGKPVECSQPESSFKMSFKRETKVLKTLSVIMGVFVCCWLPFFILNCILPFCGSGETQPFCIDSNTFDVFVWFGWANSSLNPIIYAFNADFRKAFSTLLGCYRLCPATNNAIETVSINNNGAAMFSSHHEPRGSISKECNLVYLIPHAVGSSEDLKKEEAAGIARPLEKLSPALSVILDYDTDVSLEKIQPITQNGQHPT

Turning to `NC(Cc1cc(O)c(O)cc1O)C(=O)O` (stereo unspecified), the Potency entry in assay [1], in [2], in assay [3], in assay [5], in assay [6] and in [8] was “inactive” each time. For the same compound, the Potency in assay [4] is 4.47 µM (active). The activation in assay [7] was 1.06% (inactive). The viability change in assay [8] is -20.4%. Besides, in assay [9], the result was inactive.
Consider `NC(N)=NOCC[C@H](N)C(=O)O`, for which the Potency entry in assay [1], in assay [2], in assay [3], in assay [5], in assay [6] and in [8] was “inactive” each time. In addition, the activation in [7] is -0.375% (inactive). Moreover, the viability change in [8] turned out to be 10.2%. For the same compound, the call in assay [9] was inactive.
Turning to `CC(C)(C)c1o[nH]c(=O)c1CC(N)C(=O)O` (stereo unspecified), the Potency result in assay [1], in assay [2], in assay [3], in [5], in assay [6] and in assay [8] was “inactive” throughout. The activation in assay [7] was 0.625% (inactive). Also, in [8], the viability change was determined as 8%. Besides, in assay [9], the outcome was inactive.
As for `C[N+](C)(C)CC#CCOC(=O)Nc1cccc(Cl)c1`, the Potency entry in assay [1], in assay [2], in assay [3], in assay [5], in assay [6] and in assay [8] was “inactive” in each case. Moreover, the activation in assay [7] is 0.875% (inactive). Moreover, the viability change in assay [8] was -2.28%. Besides, in assay [9], the call was inactive.
For the compound `N[C@@H](Cn1oc(=O)[nH]c1=O)C(=O)O`, the Potency entry in [1], in [2], in assay [3], in [5], in assay [6] and in [8] was “inactive” each time. Moreover, in [7], the activation was -0.562% (inactive). The viability change in [8] is -3.31%. In assay [9], the call was inactive.
For the compound `O=C1C=CC(=O)C=C1`, the Potency result in assay [1], in assay [2], in assay [3], in [5] and in [6] was “inactive” each time. Further, the activation in [7] was 0.5% (inactive).
On to `Cc1sc2ccccc2c1CC1=NCCN1`, for which the Potency entry in assay [1], in [2], in assay [10], in assay [5], in assay [6] and in [8] was “inactive” in each case. In assay [3], the Potency was 10 µM (active). In [7], the activation is 1.12% (inactive). For the same compound, the viability change in [8] is -0.892%. In assay [9], the call was inactive.
`C=CCN1CCC23c4c5ccc(O)c4O[C@H]2C(=O)CC[C@@]3(O)C1C5` (stereo partly specified): the Potency result in assay [1], in assay [2], in assay [3], in assay [10], in [5] and in assay [6] was “inactive” throughout. Also, the outcome in assay [9] was inactive.
For `NC(=O)COc1c(F)cc(SCCNS(=O)(=O)c2ccccc2)cc1F`, the Potency result in assay [1], in assay [2], in assay [3], in [5] and in [6] was “inactive” each time. Further, in assay [7], the activation was 0% (inactive). Besides, in assay [9], the compound was called inactive.
